Laboratory results taken from the supplement of paper PMC11732987, “Enantioselective OTUD7B fragment discovery through chemoproteomics screening and high-throughput optimisation” (Communications Chemistry, 2025).

Key:
Assay in all cases: log2 ratio of Biotin-Ahx-Ub-VS probe labelling (fragment/DMSO); higher = less target engagement (more negative = stronger competition), active = hit call of the paper (q ≤ 0.05, log2 ratio ≤ -1)
Conditions in all cases: compound concentration: 200 uM; treatment time: 3 h
USP34 = USP34 (UniProt Q70CQ2)
In short: (§1)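 Labelling with Biotin-Ahx-Ub-VS (0.5 µM final, 1 h) followed a 3 h triplicate treatment of HEK293T lysate (495 µg per sample, Tris/CHAPS/IGEPAL buffer with protease inhibitors) with fragment at 200 µM or vehicle. Labelled DUBs were NeutrAvidin-enriched, digested with LysC and trypsin, and run by diaPASEF LC-MS/MS. The values, average log2 fragment/vehicle ratios by unpaired t-test, come from global-median-normalised Spectronaut label-free quantities. Proteins with ≥2 unique peptides were used.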

USP36 = target: T1, USP36 (UniProt Q9P275)
T1 sequence (whole entry): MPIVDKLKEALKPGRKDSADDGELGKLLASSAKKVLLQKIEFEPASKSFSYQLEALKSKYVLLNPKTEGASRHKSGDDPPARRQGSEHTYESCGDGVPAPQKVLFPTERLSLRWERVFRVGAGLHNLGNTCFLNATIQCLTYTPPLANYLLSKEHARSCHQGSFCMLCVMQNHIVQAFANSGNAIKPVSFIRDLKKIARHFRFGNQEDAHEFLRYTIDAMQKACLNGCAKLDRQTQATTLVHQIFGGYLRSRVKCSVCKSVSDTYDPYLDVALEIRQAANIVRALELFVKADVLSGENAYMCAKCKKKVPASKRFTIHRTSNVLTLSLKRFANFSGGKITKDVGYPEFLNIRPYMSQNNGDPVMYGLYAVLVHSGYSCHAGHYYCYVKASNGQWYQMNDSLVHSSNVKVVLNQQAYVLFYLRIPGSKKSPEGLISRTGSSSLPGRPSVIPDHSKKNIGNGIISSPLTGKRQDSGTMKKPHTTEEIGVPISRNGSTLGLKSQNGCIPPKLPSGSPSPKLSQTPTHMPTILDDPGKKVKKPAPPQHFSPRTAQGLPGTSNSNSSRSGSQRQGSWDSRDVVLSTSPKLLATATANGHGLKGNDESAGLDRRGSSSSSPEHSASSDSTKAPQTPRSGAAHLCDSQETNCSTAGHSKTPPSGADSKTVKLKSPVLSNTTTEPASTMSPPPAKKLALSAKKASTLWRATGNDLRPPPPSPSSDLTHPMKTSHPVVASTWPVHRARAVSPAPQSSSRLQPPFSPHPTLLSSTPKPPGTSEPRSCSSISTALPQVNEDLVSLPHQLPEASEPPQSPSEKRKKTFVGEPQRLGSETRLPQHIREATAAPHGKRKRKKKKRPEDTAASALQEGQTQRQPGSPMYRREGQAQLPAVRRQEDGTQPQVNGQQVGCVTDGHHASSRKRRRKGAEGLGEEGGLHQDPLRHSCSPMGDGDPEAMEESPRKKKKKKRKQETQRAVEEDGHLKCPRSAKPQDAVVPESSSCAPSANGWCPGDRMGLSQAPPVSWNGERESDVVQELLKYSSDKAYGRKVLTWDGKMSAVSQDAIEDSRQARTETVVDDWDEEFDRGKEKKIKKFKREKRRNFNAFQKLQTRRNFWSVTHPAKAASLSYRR
In short: as §1

USP38 = target: T2, USP38 (UniProt Q8NB14)
T2 sequence (whole entry): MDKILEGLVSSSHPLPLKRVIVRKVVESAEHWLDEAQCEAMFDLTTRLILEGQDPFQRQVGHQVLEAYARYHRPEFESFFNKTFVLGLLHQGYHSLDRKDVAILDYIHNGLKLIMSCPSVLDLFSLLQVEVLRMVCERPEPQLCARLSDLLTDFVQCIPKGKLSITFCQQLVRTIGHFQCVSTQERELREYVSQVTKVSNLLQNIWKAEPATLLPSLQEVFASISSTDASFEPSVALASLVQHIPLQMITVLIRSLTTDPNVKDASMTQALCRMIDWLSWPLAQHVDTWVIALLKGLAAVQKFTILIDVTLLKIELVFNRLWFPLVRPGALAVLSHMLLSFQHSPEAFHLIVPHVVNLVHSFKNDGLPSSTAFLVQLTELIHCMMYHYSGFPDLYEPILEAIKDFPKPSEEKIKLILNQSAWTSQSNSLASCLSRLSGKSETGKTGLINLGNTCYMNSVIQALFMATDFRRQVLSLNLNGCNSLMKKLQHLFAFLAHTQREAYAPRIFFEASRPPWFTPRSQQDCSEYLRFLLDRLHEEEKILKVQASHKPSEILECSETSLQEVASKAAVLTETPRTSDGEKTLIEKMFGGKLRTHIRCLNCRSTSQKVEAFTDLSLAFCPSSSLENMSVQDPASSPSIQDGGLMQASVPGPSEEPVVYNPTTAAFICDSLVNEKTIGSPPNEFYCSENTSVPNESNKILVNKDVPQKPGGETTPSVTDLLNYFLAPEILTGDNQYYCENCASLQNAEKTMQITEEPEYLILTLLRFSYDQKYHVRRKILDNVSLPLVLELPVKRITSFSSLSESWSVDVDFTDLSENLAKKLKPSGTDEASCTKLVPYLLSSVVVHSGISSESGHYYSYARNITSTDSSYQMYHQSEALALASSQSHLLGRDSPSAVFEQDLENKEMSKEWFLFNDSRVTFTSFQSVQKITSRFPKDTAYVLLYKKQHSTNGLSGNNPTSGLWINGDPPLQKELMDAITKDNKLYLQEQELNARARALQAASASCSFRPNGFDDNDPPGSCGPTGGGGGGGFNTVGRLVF
In short: as §1

USP39 = target: T3, USP39 (UniProt Q53GS9)
T3 sequence (whole entry): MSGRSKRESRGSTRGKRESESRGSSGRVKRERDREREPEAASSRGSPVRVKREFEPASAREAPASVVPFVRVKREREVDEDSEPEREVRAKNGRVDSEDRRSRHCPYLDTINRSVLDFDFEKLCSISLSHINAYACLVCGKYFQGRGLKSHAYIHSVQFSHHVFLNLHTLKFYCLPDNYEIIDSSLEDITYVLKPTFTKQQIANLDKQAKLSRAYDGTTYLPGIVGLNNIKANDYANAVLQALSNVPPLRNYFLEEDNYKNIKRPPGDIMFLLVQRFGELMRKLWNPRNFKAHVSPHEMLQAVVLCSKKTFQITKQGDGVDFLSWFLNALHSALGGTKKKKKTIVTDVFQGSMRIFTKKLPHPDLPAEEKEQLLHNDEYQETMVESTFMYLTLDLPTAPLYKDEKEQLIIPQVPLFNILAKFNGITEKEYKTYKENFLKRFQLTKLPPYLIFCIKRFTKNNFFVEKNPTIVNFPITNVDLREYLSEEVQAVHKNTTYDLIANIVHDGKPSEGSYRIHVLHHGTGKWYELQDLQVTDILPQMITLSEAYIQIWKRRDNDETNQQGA
In short: as §1

USP4 = target: T4, USP4 (UniProt Q13107)
T4 sequence (whole entry): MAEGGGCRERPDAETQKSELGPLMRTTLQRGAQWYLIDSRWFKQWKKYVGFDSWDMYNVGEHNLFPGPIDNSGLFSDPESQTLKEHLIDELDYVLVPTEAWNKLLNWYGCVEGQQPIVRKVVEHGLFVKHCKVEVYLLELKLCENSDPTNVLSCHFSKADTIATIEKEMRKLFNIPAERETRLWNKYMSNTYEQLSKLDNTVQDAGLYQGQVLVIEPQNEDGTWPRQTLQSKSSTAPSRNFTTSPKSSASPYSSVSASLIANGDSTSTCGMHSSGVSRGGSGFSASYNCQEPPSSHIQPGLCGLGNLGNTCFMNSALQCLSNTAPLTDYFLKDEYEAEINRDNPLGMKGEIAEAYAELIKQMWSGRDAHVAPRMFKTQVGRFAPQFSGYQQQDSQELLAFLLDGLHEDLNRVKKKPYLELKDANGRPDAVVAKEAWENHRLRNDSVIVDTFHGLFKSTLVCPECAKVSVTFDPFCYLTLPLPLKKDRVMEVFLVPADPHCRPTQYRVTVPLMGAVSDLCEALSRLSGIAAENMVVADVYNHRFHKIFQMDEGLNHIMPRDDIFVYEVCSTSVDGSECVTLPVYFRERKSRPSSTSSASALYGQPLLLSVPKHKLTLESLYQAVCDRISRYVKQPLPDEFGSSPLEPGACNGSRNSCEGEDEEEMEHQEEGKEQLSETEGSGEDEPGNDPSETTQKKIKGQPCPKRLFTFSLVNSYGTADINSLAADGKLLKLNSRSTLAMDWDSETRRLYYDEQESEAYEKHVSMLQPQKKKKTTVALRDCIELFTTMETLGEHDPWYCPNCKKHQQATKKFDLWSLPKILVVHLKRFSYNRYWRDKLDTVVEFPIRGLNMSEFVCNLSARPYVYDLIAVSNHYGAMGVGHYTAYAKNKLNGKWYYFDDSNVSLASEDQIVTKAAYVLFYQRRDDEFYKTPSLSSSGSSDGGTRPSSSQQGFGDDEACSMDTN
In short: as §1

Measured: log2 ratio of Biotin-Ahx-Ub-VS probe labelling

Sequence of USP34 (Q70CQ2 whole entry, the tested form may be a part): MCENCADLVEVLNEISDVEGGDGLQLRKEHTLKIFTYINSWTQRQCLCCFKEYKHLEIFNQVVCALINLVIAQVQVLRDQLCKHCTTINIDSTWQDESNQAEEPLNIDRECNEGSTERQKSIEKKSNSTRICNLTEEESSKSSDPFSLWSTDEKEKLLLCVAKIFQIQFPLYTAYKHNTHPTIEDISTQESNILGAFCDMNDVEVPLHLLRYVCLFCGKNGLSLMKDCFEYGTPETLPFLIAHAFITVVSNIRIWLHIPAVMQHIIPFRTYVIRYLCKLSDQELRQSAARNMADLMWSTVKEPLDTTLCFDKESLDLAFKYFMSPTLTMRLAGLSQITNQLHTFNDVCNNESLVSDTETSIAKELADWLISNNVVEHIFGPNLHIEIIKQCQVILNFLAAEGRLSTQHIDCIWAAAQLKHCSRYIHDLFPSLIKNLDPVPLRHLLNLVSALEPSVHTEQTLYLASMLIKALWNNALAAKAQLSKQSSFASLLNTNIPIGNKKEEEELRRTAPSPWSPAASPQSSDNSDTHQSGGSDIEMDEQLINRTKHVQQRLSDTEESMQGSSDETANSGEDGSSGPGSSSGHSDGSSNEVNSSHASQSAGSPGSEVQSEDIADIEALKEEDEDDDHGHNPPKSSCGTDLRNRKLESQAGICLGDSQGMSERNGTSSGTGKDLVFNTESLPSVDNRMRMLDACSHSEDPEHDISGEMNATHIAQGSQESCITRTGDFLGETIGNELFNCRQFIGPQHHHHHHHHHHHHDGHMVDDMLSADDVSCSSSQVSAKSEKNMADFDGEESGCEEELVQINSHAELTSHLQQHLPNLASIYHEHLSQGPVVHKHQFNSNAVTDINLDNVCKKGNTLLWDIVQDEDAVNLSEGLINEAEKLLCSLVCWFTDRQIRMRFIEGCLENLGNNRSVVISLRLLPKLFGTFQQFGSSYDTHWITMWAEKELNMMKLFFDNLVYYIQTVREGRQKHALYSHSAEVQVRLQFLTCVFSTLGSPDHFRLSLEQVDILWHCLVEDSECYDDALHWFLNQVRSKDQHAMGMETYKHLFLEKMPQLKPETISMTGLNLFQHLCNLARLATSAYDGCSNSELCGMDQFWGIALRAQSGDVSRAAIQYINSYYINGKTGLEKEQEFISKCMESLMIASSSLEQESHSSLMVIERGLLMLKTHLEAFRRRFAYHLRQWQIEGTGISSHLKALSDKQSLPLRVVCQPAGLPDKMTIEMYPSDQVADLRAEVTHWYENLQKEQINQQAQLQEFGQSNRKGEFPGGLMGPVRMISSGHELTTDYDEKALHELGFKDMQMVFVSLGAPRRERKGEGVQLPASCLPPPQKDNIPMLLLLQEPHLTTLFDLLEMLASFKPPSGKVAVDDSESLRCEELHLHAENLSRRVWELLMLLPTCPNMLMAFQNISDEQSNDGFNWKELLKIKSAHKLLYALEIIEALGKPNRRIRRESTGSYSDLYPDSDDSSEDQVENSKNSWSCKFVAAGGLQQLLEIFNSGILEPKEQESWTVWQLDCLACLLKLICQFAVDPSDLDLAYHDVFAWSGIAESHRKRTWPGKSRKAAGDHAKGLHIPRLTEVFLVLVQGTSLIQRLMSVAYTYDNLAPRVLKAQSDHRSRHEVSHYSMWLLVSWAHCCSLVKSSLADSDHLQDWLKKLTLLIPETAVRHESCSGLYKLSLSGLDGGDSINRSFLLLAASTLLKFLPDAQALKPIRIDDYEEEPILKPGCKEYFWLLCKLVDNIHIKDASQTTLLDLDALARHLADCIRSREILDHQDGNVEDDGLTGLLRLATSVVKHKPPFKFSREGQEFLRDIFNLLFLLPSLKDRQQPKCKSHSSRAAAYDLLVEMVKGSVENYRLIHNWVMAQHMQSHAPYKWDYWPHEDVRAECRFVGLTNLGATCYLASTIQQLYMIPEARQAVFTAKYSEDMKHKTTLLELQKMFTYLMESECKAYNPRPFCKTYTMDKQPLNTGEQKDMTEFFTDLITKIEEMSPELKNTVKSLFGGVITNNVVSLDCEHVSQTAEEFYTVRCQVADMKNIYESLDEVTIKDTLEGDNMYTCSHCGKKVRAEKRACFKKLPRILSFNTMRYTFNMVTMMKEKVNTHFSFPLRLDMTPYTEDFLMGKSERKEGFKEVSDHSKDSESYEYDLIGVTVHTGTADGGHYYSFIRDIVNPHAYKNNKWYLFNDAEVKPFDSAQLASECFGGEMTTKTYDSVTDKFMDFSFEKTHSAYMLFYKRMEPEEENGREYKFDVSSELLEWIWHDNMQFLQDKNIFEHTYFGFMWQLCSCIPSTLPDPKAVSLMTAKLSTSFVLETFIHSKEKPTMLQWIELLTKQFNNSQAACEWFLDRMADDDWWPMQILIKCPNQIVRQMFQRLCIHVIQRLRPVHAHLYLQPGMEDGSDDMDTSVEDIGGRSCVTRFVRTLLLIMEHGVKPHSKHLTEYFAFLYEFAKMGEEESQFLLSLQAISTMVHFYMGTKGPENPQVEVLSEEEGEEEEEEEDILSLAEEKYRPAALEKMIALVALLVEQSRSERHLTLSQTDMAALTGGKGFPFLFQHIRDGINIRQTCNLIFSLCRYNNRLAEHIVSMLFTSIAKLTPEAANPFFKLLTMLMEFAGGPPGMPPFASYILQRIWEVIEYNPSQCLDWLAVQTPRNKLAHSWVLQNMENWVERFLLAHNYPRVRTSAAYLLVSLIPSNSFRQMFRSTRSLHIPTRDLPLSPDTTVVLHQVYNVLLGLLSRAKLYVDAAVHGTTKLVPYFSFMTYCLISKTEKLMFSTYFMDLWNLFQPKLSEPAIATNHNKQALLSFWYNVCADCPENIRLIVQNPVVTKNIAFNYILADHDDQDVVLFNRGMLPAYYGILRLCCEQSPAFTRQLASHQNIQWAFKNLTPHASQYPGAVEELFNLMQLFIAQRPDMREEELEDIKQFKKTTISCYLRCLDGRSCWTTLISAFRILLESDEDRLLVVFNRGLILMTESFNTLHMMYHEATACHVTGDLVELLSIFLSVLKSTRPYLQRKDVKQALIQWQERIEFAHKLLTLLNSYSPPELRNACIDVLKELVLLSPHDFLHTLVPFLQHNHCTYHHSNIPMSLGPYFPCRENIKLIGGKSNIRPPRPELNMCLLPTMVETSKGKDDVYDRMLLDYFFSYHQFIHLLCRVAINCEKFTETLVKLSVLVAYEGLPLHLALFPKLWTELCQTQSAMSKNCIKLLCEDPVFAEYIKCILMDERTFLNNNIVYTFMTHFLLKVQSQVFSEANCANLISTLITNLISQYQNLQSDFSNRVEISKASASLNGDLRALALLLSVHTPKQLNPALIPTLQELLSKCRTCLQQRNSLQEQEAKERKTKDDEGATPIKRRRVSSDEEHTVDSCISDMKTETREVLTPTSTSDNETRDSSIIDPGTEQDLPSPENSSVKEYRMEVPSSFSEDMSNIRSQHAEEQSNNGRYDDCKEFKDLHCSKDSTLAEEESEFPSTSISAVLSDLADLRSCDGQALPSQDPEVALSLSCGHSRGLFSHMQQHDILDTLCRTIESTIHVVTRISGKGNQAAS

CCN(C(=O)CCl)C1CCS(=O)(=O)C1 (stereo not given)
inactive: USP34 -0.11 | USP36 -0.152 | USP38 -0.0197 | USP39 -0.0969 | USP4 0.159
